Source: PubChem BioAssay AID1053188 (Broad Institute, 2014)
Where “and” joins values, the source holds several entries; their conditions need not be identical. Equal values may be shown once. In all, about 83,000 compounds went through this assay and about 780 (0.94%) were called active. The sample as a whole holds a higher share of actives than the screen did. Unmarked numbers belong to inactive results.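 Rule for the calls: active = mean inhibition of at least 50% with a set share of replicates also reaching that level; inconclusive = no clear call, values can overlap the other calls; inactive = the rest.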

experiment: CD40 pathway blockade in BL2 B cells – cell-based, luciferase reporter, single point, primary screen (AID 1053188); settings: BL2 NF-kB luciferase reporter, CD40L-induced, 4 h; at 10 µM; hits give high values;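 note: 0% = neutral control wells and 100% = IKK inhibitor VII at 50 µM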

With CC(=O)OC1C2(CC3N4C(=O)C5(CO)SSC4(CC31O)C(=O)N5C)OC(C)C(C)(C)C2=O (stereo not given) the inhibition was 107% (active).
In the case of CCC(C)(O)C(=O)OC1C(=O)OC2CC3C(C)=CC(=O)C(O)C3(C)C3C4(O)OCC23C1C(C)C4O (stereo not given), the inhibition was 107% (active).
In the case of CC(=O)N1C[C@@H]2C(c3ccc(Br)cc3)[C@H](C1)N2C (stereo not given in full), the inhibition was -3.1% and 2.67%.

Compared with Cc1nn(-c2ccccc2)c(C)c1NC(=O)COC(=O)Cc1ccccc1, Cc1cc(C(=O)OCC(=O)Nc2c(F)cccc2F)c(C)n1C1CC1 is lower in inhibition: 3.56% for the first, -11.1% for the second.

First: N=c1ccccn1Cc1ccccc1
Second: c1ccc(CC2CCCCN2)cc1 (stereo not given)
The inhibition of the first is higher: 5.42% for the first, -1.33% for the second.

First: Cc1ccc(C(C)C)c(OCC(=O)N2CCN(CC(=O)N3CCOCC3)CC2)c1
Second: Cc1nc2ccc(N3CCN(C)CC3)cc2nc1C
The inhibition of the first is higher: -7.63% for the first, -20.7% for the second.

With CCOC(=O)C1(CCc2ccccc2)CCN(Cc2ccco2)CC1 the inhibition was 11.2%.
